Laboratory results reported in the supplement of paper PMC10849652.
Of roughly 8,800 targets only a part is listed; those with a hit were picked by preference. About 0.5% of all pairs of compound and target were hits.

What follows are targets tested with CN1CCc2c(c3ccccc3n2Cc2ccc(C(=O)NO)cc2)C1 [Tubastatin A] (assay: log2 fold change, soluble protein after heating vs DMSO (PISA); higher = thermal stabilisation; K562 lysate, 10 uM; active = over 0.2 and 3.5 SD of the protein, either way, in both replicates (recomputed)).
Outline: (§1)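 Values give the log-two fold change in thermal stability against solvent controls, from duplicates. Crude K562 extract at 1 mg/mL protein, made by dounce homogenisation in PBS pH 7.4 with 1 mM MgCl2, was treated with 10 μM compound for 30 min. After 3 min heating across 48°C-58°C, aliquots were pooled, adjusted to 0.5% NP-40 at 4°C and centrifuged at 21,000xg for 90 min. The supernatant was measured by TMTpro 16plex LC-MS/MS with channel sums equalised.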

UniProt Q13535, sequence (Q13535 whole entry, looked up): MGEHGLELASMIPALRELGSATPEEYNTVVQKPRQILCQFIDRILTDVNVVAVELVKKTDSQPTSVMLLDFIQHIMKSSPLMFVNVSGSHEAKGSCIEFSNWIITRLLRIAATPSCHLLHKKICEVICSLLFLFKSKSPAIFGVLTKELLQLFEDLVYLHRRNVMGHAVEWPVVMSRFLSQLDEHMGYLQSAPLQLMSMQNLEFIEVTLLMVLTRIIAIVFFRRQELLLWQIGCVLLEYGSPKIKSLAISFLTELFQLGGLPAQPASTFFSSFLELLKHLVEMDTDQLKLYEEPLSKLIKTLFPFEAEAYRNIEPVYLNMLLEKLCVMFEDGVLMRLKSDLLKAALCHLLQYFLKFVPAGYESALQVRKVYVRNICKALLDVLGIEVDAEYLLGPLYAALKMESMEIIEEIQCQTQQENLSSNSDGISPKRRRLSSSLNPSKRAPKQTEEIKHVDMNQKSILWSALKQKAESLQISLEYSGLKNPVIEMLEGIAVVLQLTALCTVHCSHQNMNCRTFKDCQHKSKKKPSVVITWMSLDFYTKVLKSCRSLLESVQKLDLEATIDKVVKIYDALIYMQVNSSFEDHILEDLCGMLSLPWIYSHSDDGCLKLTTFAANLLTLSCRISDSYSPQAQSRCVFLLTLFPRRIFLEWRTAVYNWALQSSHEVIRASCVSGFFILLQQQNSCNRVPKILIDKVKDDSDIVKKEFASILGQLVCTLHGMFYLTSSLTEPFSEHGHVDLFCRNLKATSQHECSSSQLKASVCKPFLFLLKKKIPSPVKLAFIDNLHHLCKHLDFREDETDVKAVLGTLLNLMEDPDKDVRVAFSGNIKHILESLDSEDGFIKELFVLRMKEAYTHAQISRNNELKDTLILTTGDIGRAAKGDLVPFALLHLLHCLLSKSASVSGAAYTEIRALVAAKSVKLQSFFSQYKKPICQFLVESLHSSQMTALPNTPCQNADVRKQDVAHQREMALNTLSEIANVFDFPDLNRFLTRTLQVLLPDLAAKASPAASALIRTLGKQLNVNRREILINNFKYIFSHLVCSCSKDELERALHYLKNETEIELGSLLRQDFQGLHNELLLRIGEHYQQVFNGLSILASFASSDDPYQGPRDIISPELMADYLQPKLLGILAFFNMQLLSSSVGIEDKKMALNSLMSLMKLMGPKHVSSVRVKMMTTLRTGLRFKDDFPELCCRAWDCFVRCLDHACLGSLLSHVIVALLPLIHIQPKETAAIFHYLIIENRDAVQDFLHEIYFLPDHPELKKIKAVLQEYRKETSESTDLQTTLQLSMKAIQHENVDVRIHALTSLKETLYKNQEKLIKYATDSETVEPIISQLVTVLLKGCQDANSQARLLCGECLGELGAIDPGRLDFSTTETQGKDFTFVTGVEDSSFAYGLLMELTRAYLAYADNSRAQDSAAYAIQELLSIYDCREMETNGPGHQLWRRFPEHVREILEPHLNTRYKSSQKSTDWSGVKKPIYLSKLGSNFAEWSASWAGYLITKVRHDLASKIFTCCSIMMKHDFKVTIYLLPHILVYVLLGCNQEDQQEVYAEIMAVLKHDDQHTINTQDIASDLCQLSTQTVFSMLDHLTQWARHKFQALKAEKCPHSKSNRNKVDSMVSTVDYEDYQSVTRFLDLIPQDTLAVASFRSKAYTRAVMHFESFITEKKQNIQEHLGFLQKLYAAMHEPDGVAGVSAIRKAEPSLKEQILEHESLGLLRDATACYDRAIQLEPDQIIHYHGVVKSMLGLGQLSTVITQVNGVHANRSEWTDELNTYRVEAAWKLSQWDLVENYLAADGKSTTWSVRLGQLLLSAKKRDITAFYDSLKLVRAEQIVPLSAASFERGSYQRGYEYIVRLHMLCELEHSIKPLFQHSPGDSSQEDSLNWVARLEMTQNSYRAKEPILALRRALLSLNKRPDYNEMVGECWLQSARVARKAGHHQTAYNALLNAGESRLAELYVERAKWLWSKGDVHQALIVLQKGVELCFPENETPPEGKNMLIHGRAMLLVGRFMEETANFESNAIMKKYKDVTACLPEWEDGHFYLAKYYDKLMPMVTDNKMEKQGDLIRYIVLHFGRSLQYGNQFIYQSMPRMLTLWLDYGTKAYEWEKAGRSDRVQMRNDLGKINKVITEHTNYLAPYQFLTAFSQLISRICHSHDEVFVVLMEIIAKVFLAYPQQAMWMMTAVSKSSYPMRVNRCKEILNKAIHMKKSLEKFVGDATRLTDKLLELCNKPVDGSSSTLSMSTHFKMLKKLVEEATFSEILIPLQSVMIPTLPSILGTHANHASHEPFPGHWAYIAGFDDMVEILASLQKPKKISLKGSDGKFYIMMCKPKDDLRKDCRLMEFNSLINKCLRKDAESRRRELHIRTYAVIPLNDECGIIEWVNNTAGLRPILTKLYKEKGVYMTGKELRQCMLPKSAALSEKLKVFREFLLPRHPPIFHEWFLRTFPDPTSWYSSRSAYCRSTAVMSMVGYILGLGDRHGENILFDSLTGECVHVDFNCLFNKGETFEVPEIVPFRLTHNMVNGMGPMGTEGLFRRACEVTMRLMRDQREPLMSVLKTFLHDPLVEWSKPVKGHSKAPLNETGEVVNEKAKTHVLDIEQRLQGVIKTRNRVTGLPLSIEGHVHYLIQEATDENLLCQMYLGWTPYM
UniProt Q9Y6K0, sequence (Q9Y6K0 whole entry, looked up): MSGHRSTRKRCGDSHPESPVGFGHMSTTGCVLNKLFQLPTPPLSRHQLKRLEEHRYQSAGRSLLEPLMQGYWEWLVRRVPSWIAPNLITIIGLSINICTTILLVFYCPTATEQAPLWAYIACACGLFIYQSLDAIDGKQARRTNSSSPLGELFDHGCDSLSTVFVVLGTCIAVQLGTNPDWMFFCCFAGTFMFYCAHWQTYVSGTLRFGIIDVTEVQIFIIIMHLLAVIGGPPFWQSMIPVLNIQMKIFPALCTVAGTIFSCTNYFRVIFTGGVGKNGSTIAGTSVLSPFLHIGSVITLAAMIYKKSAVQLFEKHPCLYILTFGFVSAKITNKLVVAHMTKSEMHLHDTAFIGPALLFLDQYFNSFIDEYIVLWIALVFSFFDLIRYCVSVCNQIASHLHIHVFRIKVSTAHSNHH
UniProt O00311, sequence (O00311 whole entry, looked up): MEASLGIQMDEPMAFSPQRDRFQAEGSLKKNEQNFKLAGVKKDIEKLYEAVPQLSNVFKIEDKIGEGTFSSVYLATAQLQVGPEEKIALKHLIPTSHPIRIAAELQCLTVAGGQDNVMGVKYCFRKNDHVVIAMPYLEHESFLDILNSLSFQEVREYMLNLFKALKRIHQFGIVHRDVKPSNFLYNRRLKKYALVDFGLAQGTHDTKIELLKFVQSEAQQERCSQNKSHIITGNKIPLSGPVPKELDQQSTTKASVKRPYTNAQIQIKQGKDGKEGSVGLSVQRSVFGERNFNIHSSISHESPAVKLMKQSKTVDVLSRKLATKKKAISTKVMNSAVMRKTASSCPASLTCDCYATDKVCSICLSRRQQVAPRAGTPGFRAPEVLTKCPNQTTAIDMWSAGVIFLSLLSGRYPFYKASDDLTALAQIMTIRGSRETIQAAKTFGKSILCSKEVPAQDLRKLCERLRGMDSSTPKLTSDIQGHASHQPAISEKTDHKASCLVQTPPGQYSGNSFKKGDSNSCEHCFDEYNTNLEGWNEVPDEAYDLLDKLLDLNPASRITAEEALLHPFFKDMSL
UniProt Q8WUX2, sequence (Q8WUX2 whole entry, looked up): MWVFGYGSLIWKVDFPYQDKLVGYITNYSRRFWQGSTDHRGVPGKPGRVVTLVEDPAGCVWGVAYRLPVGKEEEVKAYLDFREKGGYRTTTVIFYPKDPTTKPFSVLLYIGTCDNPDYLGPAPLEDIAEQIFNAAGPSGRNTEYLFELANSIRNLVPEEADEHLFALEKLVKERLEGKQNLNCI
UniProt Q7L2Z9, sequence (Q7L2Z9 whole entry, looked up): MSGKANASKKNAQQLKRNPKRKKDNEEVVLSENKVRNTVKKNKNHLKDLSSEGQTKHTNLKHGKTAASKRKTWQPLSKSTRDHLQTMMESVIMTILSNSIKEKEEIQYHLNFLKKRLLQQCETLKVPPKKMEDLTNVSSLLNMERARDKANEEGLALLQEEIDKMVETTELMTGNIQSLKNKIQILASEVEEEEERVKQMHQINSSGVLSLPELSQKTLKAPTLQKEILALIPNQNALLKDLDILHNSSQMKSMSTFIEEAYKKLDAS
UniProt P15056, sequence (P15056 whole entry, looked up): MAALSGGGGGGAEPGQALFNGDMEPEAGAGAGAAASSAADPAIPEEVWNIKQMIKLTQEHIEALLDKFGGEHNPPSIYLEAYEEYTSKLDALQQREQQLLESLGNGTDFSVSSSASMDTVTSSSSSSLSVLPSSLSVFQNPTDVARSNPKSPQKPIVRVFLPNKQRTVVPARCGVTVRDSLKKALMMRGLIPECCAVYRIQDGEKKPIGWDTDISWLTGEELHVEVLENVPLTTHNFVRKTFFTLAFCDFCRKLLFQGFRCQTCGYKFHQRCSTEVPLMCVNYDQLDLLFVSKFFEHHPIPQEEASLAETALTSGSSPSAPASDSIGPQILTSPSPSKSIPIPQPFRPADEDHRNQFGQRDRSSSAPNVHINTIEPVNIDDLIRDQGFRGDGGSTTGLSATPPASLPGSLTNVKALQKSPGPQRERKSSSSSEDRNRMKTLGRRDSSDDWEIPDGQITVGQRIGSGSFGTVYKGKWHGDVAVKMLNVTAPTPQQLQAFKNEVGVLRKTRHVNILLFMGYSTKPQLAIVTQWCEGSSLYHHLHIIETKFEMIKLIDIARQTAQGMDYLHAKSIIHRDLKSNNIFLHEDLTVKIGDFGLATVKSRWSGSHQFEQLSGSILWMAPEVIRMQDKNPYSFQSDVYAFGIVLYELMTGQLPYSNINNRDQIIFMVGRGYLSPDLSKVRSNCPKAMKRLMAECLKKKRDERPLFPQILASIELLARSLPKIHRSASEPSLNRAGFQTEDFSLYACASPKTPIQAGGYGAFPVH
UniProt Q9UL45, sequence (Q9UL45 whole entry, looked up): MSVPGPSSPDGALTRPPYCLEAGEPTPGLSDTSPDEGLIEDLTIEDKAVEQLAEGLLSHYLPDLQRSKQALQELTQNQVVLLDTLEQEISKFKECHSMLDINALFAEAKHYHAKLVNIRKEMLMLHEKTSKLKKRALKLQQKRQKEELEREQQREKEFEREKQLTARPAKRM

log2 fold change, inactive:
CEBPZOS (UniProt A8MTT3) -0.124
CDKN1C (UniProt P49918) -0.056
BCKDHB (UniProt P21953) 0.011
CD80 (UniProt P33681) 0
BNIP1 (UniProt Q12981) -0.045
CCNK isoform 4 (UniProt O75909) -0.004
CBX5 (UniProt P45973) 0.037
BCORL1 isoform 3 (UniProt Q5H9F3) -0.006
C18orf32 (UniProt Q8TCD1) 0.035
CASC1 (UniProt Q6TDU7) 0.317
BRD2 isoform 2 (UniProt P25440) 0.002
CDK5 (UniProt Q00535) -0.058
CEP120 (UniProt Q8N960) 0.098
BLOC1S6 (UniProt Q9UL45) 0.033
BMS1 (UniProt Q14692) -0.024
ATR (UniProt Q13535) -0.067
CARNMT1 (UniProt Q8N4J0) 0.045
CDC7 (UniProt O00311) -0.112
CARD11 (UniProt Q9BXL7) -0.023
BRAF (UniProt P15056) -0.071
BRD4 (UniProt O60885) -0.001
CAPNS1 (UniProt P04632) -0.022
CDC25C (UniProt P30307) -0.09
CASC4 (UniProt Q6P4E1) 0.054
CCNB1 (UniProt P14635) 0.021
BTAF1 (UniProt O14981) -0.106
CCDC51 (UniProt Q96ER9) -0.037
ATM (UniProt Q13315) 0.013
CDC42BPA isoform 6 (UniProt Q5VT25) -0.13
CDK11B (UniProt P21127) -0.081
CENPQ (UniProt Q7L2Z9) -0.016
CEPT1 (UniProt Q9Y6K0) 0.055
CD63 (UniProt P08962) 0.023
CHAC2 (UniProt Q8WUX2) 0.019
C3 (UniProt P01024) 0.051
CHCHD4 isoform 2 (UniProt Q8N4Q1) 0.026
CHD1L (UniProt Q86WJ1) -0.16
CCDC22 (UniProt O60826) -0.063
C2CD5 isoform 3 (UniProt Q86YS7) 0.006

These targets were tested with CNC(=O)C1=CC=CC=C1NC2=NC(=NC=C2Cl)NC3=C(C=C(C=C3)N4CCOCC4)OC in the same assay as above.
Outline: as §1

log2 fold change, inactive:
CEBPZOS (UniProt A8MTT3) 0.015
CDKN1C (UniProt P49918) 0.025
BCKDHB (UniProt P21953) 0.008
CD80 (UniProt P33681) 0.014
BNIP1 (UniProt Q12981) 0.055
CCNK isoform 4 (UniProt O75909) 0.01
CBX5 (UniProt P45973) 0.073
BCORL1 isoform 3 (UniProt Q5H9F3) -0.064
C18orf32 (UniProt Q8TCD1) 0.084
BRD2 isoform 2 (UniProt P25440) 0.059
CDK5 (UniProt Q00535) 0.211
CEP120 (UniProt Q8N960) -0.096
BLOC1S6 (UniProt Q9UL45) 0.051
BMS1 (UniProt Q14692) 0.042
ATR (UniProt Q13535) 0.029
CARNMT1 (UniProt Q8N4J0) -0.021
CDC7 (UniProt O00311) 0.077
CARD11 (UniProt Q9BXL7) 0.022
BRAF (UniProt P15056) 0.016
BRD4 (UniProt O60885) 0.02
CAPNS1 (UniProt P04632) 0.032
CDC25C (UniProt P30307) 0.041
CASC4 (UniProt Q6P4E1) 0.011
CCNB1 (UniProt P14635) -0.003
BTAF1 (UniProt O14981) 0.021
CCDC51 (UniProt Q96ER9) -0.001
ATM (UniProt Q13315) 0.013
CDC42BPA isoform 6 (UniProt Q5VT25) -0.015
CDK11B (UniProt P21127) 0.012
CENPQ (UniProt Q7L2Z9) 0.032
CEPT1 (UniProt Q9Y6K0) -0.024
CD63 (UniProt P08962) -0.013
CHAC2 (UniProt Q8WUX2) 0.092
C3 (UniProt P01024) 0.041
CHCHD4 isoform 2 (UniProt Q8N4Q1) 0.027
CHD1L (UniProt Q86WJ1) -0.003
CCDC22 (UniProt O60826) 0.012
C2CD5 isoform 3 (UniProt Q86YS7) -0.003
